In all, about 33,000 sequences were measured (“e-score”: median about -0.037, highest 2% from about 0.34 on). What follows is part of a selection rich in the highest values, with near analogues and random picks from the rest.
These sequences were tested against T1, GST-Rok (full length) (Bacillus subtilis subsp. subtilis str. …, UniProt O34857 1-191) (assay: protein binding microarray; Rok is a gene silencer of Bacillus subtilis; high values mean tight binding). Settings: protein: recombinant; tags: GST (pTH5325, pDEST15-Magic modified); dsDNA, one strand shown.
T1 sequence: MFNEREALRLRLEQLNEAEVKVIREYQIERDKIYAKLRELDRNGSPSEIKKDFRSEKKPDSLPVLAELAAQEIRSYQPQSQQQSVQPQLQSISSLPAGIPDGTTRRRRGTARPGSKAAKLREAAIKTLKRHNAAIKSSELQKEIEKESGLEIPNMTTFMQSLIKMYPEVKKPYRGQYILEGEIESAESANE
Method in brief: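 Each has a 25-mer constant primer and a 35-mer variable part from a de Bruijn sequence of order 10, covering every non-palindromic 8-mer at least 32 times (palindromic 16). Preference for each 8-mer is given as a rank-based, unitless enrichment score (E-score). Its range runs from 0.5 (most favored) to −0.5 (most disfavored).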

Sequence	binding signal [E-score]
AACAACAC	-0.114
CTACAGGA	-0.04
AGTTCGTC	0.0184
CCACTACA	0.0814
GTCTACAA	0.11
CCTCACCG	-0.0671
CCACTGAA	-0.106
GGAGTAAA	-0.112
AAATCTAC	0.398
AATATTCG	0.255
CAGACGAA	-0.0357
AAATTCTA	0.402
AATCTAAC	0.189
ATTGTACG	0.266
AATAATGG	0.103
CTTGCGGC	-0.19
CGTAGATA	0.258
CTATAGAA	0.275
CACCATCG	-0.0961
AGATATCG	0.218
CCTAGCGA	-0.111
AAACAGGG	-0.0541
GTAGTAAA	0.348
GGGTAAAA	0.184
TACCGCCA	0.0353
CTTATATA	0.253

Sequence	binding signal [E-score]
ACATCATC	-0.0524
TGTAGAAA	0.396
AACTAAAG	-0.0498
ACTAGACG	-0.0512
ATGCTAGC	0.313
AACTTTCG	-0.0406
AGATAGTC	0.0258
CCGGTCAC	-0.153
ACATTTAC	0.313
CGATACGA	-0.0427
GAAGTAGC	0.182
ACGTATAT	0.365
TCGAAGCA	-0.0477
ACCAACAA	-0.105
ATTCGTTA	0.228
AGAAACTC	0.158
GGTATTCA	-0.0162
ACCGGTAA	0.255
GTATATGA	0.216
CATCTACC	0.291
CAATTATC	0.2
ATACAAAA	0.278
GCAGTCTA	0.0175
ACGATATA	0.298
CTCGCTAA	-0.0951
TAATTCAA	0.105

Sequence	binding signal [E-score]
CAATATTC	0.21
AAAGAACA	-0.199
AAAGCCTG	-0.18
CCAATCTA	0.283
TTAGCTAA	0.129
TGGCGCAA	-0.0245
CTCGAGCA	-0.112
ATAAATTC	0.221
ATAGGTAA	0.223
AAGCCGAA	0.00167
AAATATGT	0.338
ACTAGCTA	0.347
AGGTGTCA	-0.0859
CATAGCTA	0.306
CATACTAC	0.376
ATTATAAA	0.157
CGCTTTTC	0.046
ATATATCG	0.381
AGATTTCA	0.0391
GGACTCTA	-0.165
CGCAATAA	0.185
ATGCATGG	0.0449
AATGAATT	0.29
GAATGGCC	-0.15
AACGAAGC	-0.108
GAAGTTAA	0.277

Sequence	binding signal [E-score]
GCATAGGC	-0.0277
TTATGCAA	0.154
GCAAATCA	0.0652
GGTGTGTA	0.271
AGCGCAAA	0.0549
ATTAGTAG	0.321
ATTGGTAA	0.265
AAATTACT	0.386
ATTGGCTC	-0.0706
GAAGCAAC	0.0226
CGGCGGTC	-0.184
CTTAAAAG	-0.119
AAACTACT	0.484
ACGTTAGA	0.156
AAAAAGCT	-0.0996
CTTTCTTC	-0.0764
AGAATCTA	0.337
CGGTAGGA	0.281
GCGATATA	0.342
CAAACTAA	0.378
ACAGAAGG	-0.105
CAGTAGAA	0.391
CAAAATAC	0.351
ATTGAAGA	0.204
GCACTCAA	-0.134
ACTAATCG	0.0113

Sequence	binding signal [E-score]
CGTTACTA	0.34
AGTATATA	0.451
CAGGTGCA	-0.198
TACAACTA	0.368
ATCAGCAA	-0.0224
ACCTATTG	0.182
CTCTTCGC	0.197
GATTTATA	0.315
CAATACGA	0.00373
AAGGCGGT	-0.0994
ACAACGAC	0.0795
GTTTAACA	0.108
TACGACCA	-0.0634
AATCAATG	0.0424
ACCTACCT	0.271
ACTAGTAC	0.41
ACATCTAG	0.325
AACTACTA	0.474
ACGGTAGA	0.365
ACTGGCGG	-0.0567
TATACAAA	0.402
CAATATAA	0.213
ACTTTTAC	0.224
ATTAATAA	0.182
CAAAAAAC	0.0394
AGACTATA	0.286

Sequence	binding signal [E-score]
AGGTTGAC	-0.156
AGGCACTG	-0.0252
CCAAACTA	0.364
ATTCTACA	0.42
ATATAAAC	0.262
CGCCTATA	0.00134
AAGTACAG	0.272
ATCAGAGC	-0.105
ATAAATAT	0.339
AAGCCTCT	-0.124
GAAATATA	0.283
AACGGTCT	-0.0396
CGTTACAA	0.151
GAACCTAC	0.15
TAGTAGGA	0.209
GCTATTAC	0.269
CAATAATG	0.0655
CCACTGCC	-0.199
AACTACCT	0.416
AATCTAAT	0.263
ACTAAATC	0.343
ACCTAAAA	0.306
AATTGTAC	0.341
AGCACATG	-0.117
ACTAATTA	0.438
GAACACCA	-0.0539

Sequence	binding signal [E-score]
TAGATATA	0.339
AGAATATA	0.296
AATTCTAC	0.435
CGATAGAC	0.0161
ATAAAGAA	-0.0956
CGTAGAAC	0.0102
ACGGTAGC	0.139
CGCGTTAG	0.07
CGATATTA	0.213
ACTATAAA	0.341
AAGTAACT	0.225
ATTACCTG	0.126
AGCCCTAT	-0.0484
ACTTACCT	0.0398
GGTAAAAA	0.349
CACTACAA	0.143
CAACGACG	-0.1
GCATGTCA	-0.0408
AAGAGCGA	-0.102
CTCCGAAA	-0.0499
GGTAGCTA	0.341
AGTTACTA	0.345
ACGAACTG	0.0336
AGTACGAT	0.134
ACATGTAG	0.338
ATATTATA	0.425

Sequence	binding signal [E-score]
GATCTGAA	-0.0373
ATAGATTG	0.316
GGTATAAA	0.383
AGTAGTGA	0.0919
AATACTGA	0.188
ATCCTTCC	-0.158
ACTAGTGA	0.172
AGTAACTC	0.0592
ACATATAA	0.329
CTGTATAC	0.216
GGGTAGCA	-0.00107
ATTAGTTC	0.172
CCTATAGA	0.0582
ATTCTATC	0.348
GATAGACA	-0.0476
CATATCTA	0.293
ATACACAT	0.303
CTAGAAAA	0.291
TCTATCAA	0.212
GGTCGGGA	-0.156
CTCTATTA	0.0982
AAGTTTGA	-0.0342
AGATATCT	0.399
ACAGCTCT	-0.118
ATATCTGC	0.221
ATGTAGAG	0.199

Sequence	binding signal [E-score]
CGTGACAA	-0.11
AAATATAA	0.253
ACCGATCC	-0.198
CTAGTTTA	0.383
ATACATAG	0.391
AATTACCC	0.215
GTAGGAAC	0.0415
CTACTACC	0.303
CTACCTAG	0.235
GTGCTTTA	-0.00122
AATACATG	0.108
AATATGTA	0.416
CTGATATA	0.204
GGTAGTAA	0.335
TAATAATA	0.395
CAACTGAA	-0.0305
CACCTAAA	0.131
GACTACGA	0.079
CTAATTAA	0.233
CATTCTTC	0.0507
ACGCCAAT	-0.0858
GATTTACC	0.275

From paper PMC6212790, “How bacterial xenogeneic silencer rok distinguishes foreign from self DNA in its resident genome”
